DT40 TDP1 CPT = qHTS for Inhibitors of human tyrosyl-DNA phosphodiesterase 1 (TDP1): qHTS in cells in presence of CPT; chicken DT40 Tdp1-/-;hTDP1 cells + 20 nM CPT, ATP luminescence, 48 h; Potency, µM (doses to about 46.2 µM), inactives show at the top dose activity change, negative = growth inhibition, usual class: inhibitors; 420,000 compounds, 12% hits; AID 686979, 2013; also: % is scaled to controls: 0 for no effect and ±100 for the full control effect; nearly all actives have a fitted effect of over 55% in size
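Chicken DT40 Tdp1-/- cells stably complemented with human TDP1 were seeded at 400 cells/well in medium containing 20 nM camptothecin, exposed to pin-transferred compounds, and grown at 37 °C for at least 48 hr. Viability was read as ATP luminescence.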
TDP1 block = qHTS Assay for Inhibitors of Tyrosyl-DNA Phosphodiesterase (TDP1). Tyrosyl-DNA phosphodiesterase 1 (Homo sapiens), Q9NUW8. recombinant TDP1, AlphaScreen DNA substrate cleavage. Potency, µM (top dose mostly 130 µM), for the others: top-dose activity change, negative = inhibition, most hits filed as inhibitors. 350,000 compounds, 0.28% hits. AID 485290, 2010; also: % is scaled to controls: 0 for no effect and ±100 for the full control effect; nearly all actives have a fitted effect of over 40% in size
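Compounds were preincubated with Tdp1 (1 nM final) for 15 min at room temperature before substrate (15 nM final) started a 5 min reaction; beads (10 ug/ml final) were then added for 10 min before AlphaScreen detection.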
TDP1 cell noCPT = qHTS for Inhibitors of human tyrosyl-DNA phosphodiesterase 1 (TDP1): qHTS in cells in absence of CPT | Potency, µM (top dose mostly 46.2 µM), for the others: at the highest dose activity change, negative = growth inhibition, usual class: inhibitors | DT40 Tdp1-/- hTDP1 cells, no CPT, ATP luminescence, 48 h | 420,000 compounds, 15% hits; also: % is scaled to controls: 0 for no effect and ±100 for the full control effect; nearly all actives have a fitted effect of over 55% in size
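No-CPT arm: Tdp1-/-;hTDP1 DT40 cells (400/well) plus compounds, incubated ≥48 hr at 37 °C. Readout CellTiter-Glo luminescence.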
ClpP mod = qHTS Assay for Activators of ClpP. Potency, µM (titrated, usually from 57.5 µM), for inactives: top-dose activity change, negative = active. ATP-dependent Clp protease proteolytic subunit (Bacillus subtilis (strain 168)), P80244. 340,000 compounds, 1.9% hits. purified B. subtilis ClpP, FRET peptide cleavage, 20 min; active = well fitted falling curve with a large enough effect; inconclusive = small, poorly fitted or top-dose-only effect; inactive = no such curve, though single readings can be large or run the other way; also: the source files actives as falling curves though it sought activators and does not explain the sign; nearly all actives have a fitted effect of over 65% in size
Target sequence (P80244 whole entry, looked up): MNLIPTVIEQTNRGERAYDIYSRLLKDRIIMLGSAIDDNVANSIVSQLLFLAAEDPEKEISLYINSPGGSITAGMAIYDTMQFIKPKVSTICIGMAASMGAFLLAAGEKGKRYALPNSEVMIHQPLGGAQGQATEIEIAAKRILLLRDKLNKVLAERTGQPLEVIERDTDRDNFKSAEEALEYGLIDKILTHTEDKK
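ClpP 10 microg/mL final, pH 8 Tris/KCl buffer with BSA, glycerol, Tween-20; compound pinned in; FRET-FV substrate; RT 20 min; Ex320/Em430; ΔFRET vs ADEP 5.8 microM, DMSO, no enzyme.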
* = called active by the depositor; u = inconclusive; x = not tested or not shown; [ ] = another dose, or the depositor's remark. The list is not random: actives were taken first. Their share in the collection is about 17%. Unless noted, calls follow the shape of the dose curve; as a rule, active = well fitted curve in the direction sought with a large enough effect; inconclusive = small, poorly fitted or top-dose-only effect, or another doubt; inactive = no such curve, though single readings can be large; an effect the other way counts as inactive or inconclusive. Potency is read from the fitted curve at half-maximal effect.

SMILES	DT40 TDP1 CPT	TDP1 block	TDP1 cell noCPT	ClpP mod
COc1ccc(CCNc2ncnc3cc(OC)c(OC)cc23)cc1OC	3.7µM*	5%	6.5µM*	-1%
CC(C)(C)NC(=O)CCCCCCCC(=O)NC(C)(C)C	-3%	4%	-5%	-2%
COc1cc2c(cc1OC)C(=O)C(c1ccc3c(c1)OCO3)CC2 (stereo unspecified)	u	x	u	-3%
CCOC(=O)C[C@H]1c2ccc(C(F)(F)F)cc2S(=O)(=O)N1c1cccc(OC)c1	u	x	u	-1%
Oc1ccc(Cl)cc1-c1cc(-c2cccc(Br)c2)n[nH]1	16µM*	-6%	18µM*	0%
CC(C)(C)NC(=O)N1CCC(C(=O)O)CC1	-12%	5%	-2%	4%
O=C(Nc1nc(-c2ccc(Cl)s2)cs1)c1cccs1	23µM*	-2%	18µM*	-23%
CCN(CCCn1c(=S)[nH]c2ccc(N3CCOCC3)cc2c1=O)c1ccccc1	12µM*	5%	21µM*	x
COc1cccc(-c2cn3c(n2)sc2cc(C(=O)NCc4ccccc4F)ccc23)c1	u	4%	16µM*	5%
O=C(Oc1c(Cl)cc(Cl)c2cccnc12)c1cccs1	16µM*	5%	u	4%
CCOC(=O)c1c(Nc2ccccc2)nnc(-c2ccccc2)c1-c1ccccc1	u	x	u	1%
COC(=O)NC(c1cccc(F)c1)C(C(C)=O)C(=O)OC (stereo unspecified)	x	2%[21 µM]	x	x
O=C1C(Br)=C(c2ccccc2)C(c2ccccc2)=C1c1ccccc1	0.58µM*	x	0.92µM*	1%
Nc1ccc(/C=C/C(=O)c2ccco2)cc1	-19%	1%	u	2%
O=C(Nc1ccc2ccccc2c1)c1nc(S(=O)(=O)Cc2ccccc2F)ncc1Cl	0.71µM*	x	1.3µM*	-22%
COC(=O)c1ccc(CSc2nc3sc4c(c3c(=O)n2C)CCCC4)o1	u	2%	u	0%
CCSc1nnc(NC(=O)[C@H](C)NC(=O)c2ccccc2Cl)s1	4%	7%	-3%	x
CCN(CC)c1ccc(/C=N/NC(=O)c2ccc(O)cc2)cc1	x	11%	x	x
Cc1ccc(C(=O)N(c2ccc(C)cc2)S(=O)(=O)c2ccc(Cl)cc2)cc1	u	-8%[12.3 µM]	23µM*	0%
Cc1nc2ccc(NC(=O)c3ccc(C)c(S(=O)(=O)N4CCOCC4)c3)cc2s1	18µM*	1%	u	-17%
Cc1ccccc1-n1cnc2c(sc3nc(N4CCOCC4)c4c(c32)CCCC4)c1=O	18µM*	-5%	15µM*	x
CCCCNC(=O)CSc1nc2n[nH]c(C)c2c(=N)n1-c1ccccc1CC	15µM*	3%	10µM*	2%
OCC[C@@H]1C[C@H](O)[C@@H](O)[C@]2(OCCc3ccccc32)O1	11%	x	-10%	1%
COC(=O)[C@@]12CCCN1[C@H](c1ccc(-c3ccccc3)cc1)[C@@H]1C(=O)N(C)C(=O)[C@@H]12	23µM*	1%	18µM*	-8%
C=CCCCN(Cc1ccccc1)S(=O)(=O)c1ccccc1Br	u	40µM*	u	2%
Brc1ccc(C2C=Cc3ccccc32)cc1 (stereo unspecified)	u	x	u	-1%
COc1cccc(Nc2nc(CN)cs2)n1	-21%	x	u	-7%
CCOC(=O)C1=C(O)/C(=C/c2cn(CC(=O)N3CCCC3)c3ccccc23)SC1=Nc1ccccc1	18µM*	2%	18µM*	-7%
Cc1nc2ccc(NC(=O)c3cc([N+](=O)[O-])cc([N+](=O)[O-])c3Cl)cc2s1	5.2µM*	2%	6.5µM*	2%
